Screening data deposited in PubChem by several laboratories.
Hits are enriched below; roughly 2.4% of the tested compounds scored in any of these assays.
APOBEC3G inh – blocks human APOBEC3G single-stranded DNA deamination. recombinant A3G, ssDNA deamination FAM/TAMRA fluorescence. inhibition, % at 20 µM. AID 493012. Q9HC16. hit rate 0.28% among 330,000;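 active = inhibition of at least 40% at 20 µM, with no more than 30% in the related APOBEC3A deaminase screen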
CendR NRP1 mod – modulators of CendR peptide binding to human neuropilin-1. O14786. FAM-RPARPAR peptide binding to NRP-1, fluorescence polarization. inhibition, % at 25 µM. hit rate 0.85% among 360,000;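 active = inhibition or corrected inhibition above about 18%, plus a signal ratio from 0.5 to 1.5, limit read from the data, passing the limit was not always enough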
ADAM17 inh – inhibitors of human ADAM17; hit rate 0.83% among 370,000; inhibition, % at 6.95 µM; recombinant ADAM17, EDANS/DABCYL FRET peptide cleavage; P78536; AID 720648;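 active = inhibition above the mean of compounds lying between control limits plus 3 SD, set per campaign, cut at about 8.5% in these data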
ADAM10 inh – inhibits human ADAM10; O14672; recombinant ADAM10, EDANS/DABCYL FRET peptide cleavage, 3 h; inhibition, % at 7 µM; hit rate 0.62% among 370,000; AID 720582;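 active = inhibition above a per-campaign cutoff equal to the mean of compounds falling between control-based bounds plus 3 SD, cut at about 20% in these data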
APOBEC3A inh – blocks human APOBEC3A ssDNA deamination. AID 493011. recombinant A3A, FAM/TAMRA ssDNA deamination fluorescence. inhibition, % at 20 µM. hit rate 0.41% among 330,000. P31941;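 active = at least 40% inhibition at 20 µM here, with at most 30% in a related deaminase screen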
Target sequence (P31941 whole entry, looked up): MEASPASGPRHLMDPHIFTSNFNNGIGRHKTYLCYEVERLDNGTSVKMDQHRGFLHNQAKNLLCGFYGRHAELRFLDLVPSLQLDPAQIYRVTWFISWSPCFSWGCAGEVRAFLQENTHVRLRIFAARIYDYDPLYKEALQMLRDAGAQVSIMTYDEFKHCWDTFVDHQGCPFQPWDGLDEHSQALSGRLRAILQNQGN
Of the large screens only hits and unclear results are named; the others gave an inactive call.

Cc1ccccc1C(=O)n1ccc2ccc(-c3ccc4ccn(Cc5ccc(C#N)cc5)c4c3)cc21	none (no result: APOBEC3G inh, CendR NRP1 mod, APOBEC3A inh)
Cc1onc(C(=O)N2CCN(C(c3ccccc3)c3ccccc3)CC2)c1Br	none (no result: APOBEC3G inh, CendR NRP1 mod, APOBEC3A inh)
CN(C)c1cccc2c(S(=O)(=O)NC(=O)[C@H]3O[C@@H](n4cnc5c(N)ncnc54)[C@H](O)[C@@H]3O)cccc12	CendR NRP1 mod 25.4 (no result: APOBEC3G inh, APOBEC3A inh)
Cc1nn(-c2ccccc2)c2sc(C(=O)NCCc3ccc(Cl)cc3)cc12	none (no result: APOBEC3G inh, CendR NRP1 mod, APOBEC3A inh)
CCCCOC(=O)c1ccc(N/C(=N\S(=O)(=O)c2ccccc2)c2ccccc2)cc1	none
Cc1ccc(SCC(=O)OCC(=O)N(CCC#N)c2ccccc2)cc1	CendR NRP1 mod 31.3
Cc1ccc(C(=O)CN(CCC(=O)O)C(=O)c2ccncc2)cc1	CendR NRP1 mod 22
O=c1oc(/C=C/c2ccccc2)nc2sc3c(c12)CCC3	CendR NRP1 mod 25
COc1ccc(NC(=O)c2ccccc2Oc2ccccc2)c(OC)c1	none
Cc1ccc2nc(NC(=O)CNS(=O)(=O)c3ccc(Br)s3)sc2c1	none
CCOc1ccccc1CN1CCNC(=O)C1CC(=O)NCCC1=CCCCC1 (stereo not given)	CendR NRP1 mod 45
O=C(N1CCC(Cc2ccccc2)CC1)n1ncc(C(O)(c2ccccc2)c2ccccc2)n1	none (no result: APOBEC3G inh, CendR NRP1 mod, APOBEC3A inh)
CC(C)C[C@H](NC(=O)OC(C)(C)C)c1nnc(SCc2cccc(F)c2)o1	CendR NRP1 mod 44
CCOC(=O)/C=C/COc1ccccc1[N+](=O)[O-]	CendR NRP1 mod 28
O=C(Nc1ccc(-c2nnc3n2CCCCC3)cc1)c1ccco1	CendR NRP1 mod 34
O=C(C=Cc1ccccc1)c1ccc([N+](=O)[O-])cc1	CendR NRP1 mod 17.6 (no result: APOBEC3G inh, APOBEC3A inh)
Cc1ccc(Cn2cc(COC(=O)Nc3ccc(F)cc3)nn2)cc1	none (no result: APOBEC3G inh, CendR NRP1 mod, APOBEC3A inh)
Cc1ccc2oc(C(=O)N3CCCCCC3)c(C)c2c1	CendR NRP1 mod 26.1
Cc1[nH]c2ccccc2c1C(=O)c1c(N)[nH]c(C(=O)c2ccc(Br)cc2)c1-c1ccc(Br)cc1	none (no result: APOBEC3G inh, CendR NRP1 mod, APOBEC3A inh)
Oc1ccc(-c2nc3ncccn3c2Nc2ccc3c(c2)OCO3)cc1	CendR NRP1 mod 24
CCN(CC)C(=O)CC[C@H]1CC[C@]2(CCCN(S(=O)(=O)c3ccccc3)C2)O1	none (no result: APOBEC3G inh, CendR NRP1 mod, APOBEC3A inh)
c1ccc(Cn2cc(CSc3ccccc3)nn2)cc1	CendR NRP1 mod 28.0
O=C(CN(c1cccc(C(F)(F)F)c1)S(=O)(=O)c1ccc(Cl)c([N+](=O)[O-])c1)NCc1ccc(F)cc1	ADAM10 inh 20
Cc1nnc(SCC(=O)NCc2ccco2)[nH]c1=O	none
CC(C)NC(=O)N[C@H]1C[C@@H]2O[C@@H](CO)CC[C@@H]2O[C@@H]1CCc1ccc(-c2ccccc2F)cc1	none (no result: APOBEC3G inh, CendR NRP1 mod, APOBEC3A inh)
CC[C@H](NC(=O)[C@@H](Cc1ccccc1)NC(=O)[C@H]1O[C@@H](n2cnc3c(=O)[nH]c(N)nc32)[C@H](O)[C@@H]1O)c1ccccc1	none (no result: APOBEC3G inh, CendR NRP1 mod, APOBEC3A inh)
COc1ccc(/C=C2\CC3(OC(=O)c4ccccc4)CCCN2C3)cc1 (stereo not given)	none (no result: APOBEC3G inh, CendR NRP1 mod, APOBEC3A inh)
COc1n[nH]c2nncnc12	CendR NRP1 mod 28
CSc1ccccc1NC(=O)CSc1n[nH]c(C)c1[N+](=O)[O-]	CendR NRP1 mod 27
C=CCN1[C@@H](C)COc2cccc(N3CCSCC3)c2S1(=O)=O	none (no result: APOBEC3G inh, CendR NRP1 mod, APOBEC3A inh)
O=C(COC(=O)C12CC3CC(CC(C3)C1)C2)Nc1nc2c(F)c(F)c(F)cc2s1	CendR NRP1 mod 30.9
CC(C)(C)N(NC(=O)Nc1ccccc1)C(=O)c1ccccc1Cl	CendR NRP1 mod 25
CCCN(CC1CC1)c1cc2c(c3c1ccn3C)C1CCC2O1 (stereo not given)	CendR NRP1 mod 21.6 (no result: APOBEC3G inh, APOBEC3A inh)
COC(=O)Cc1nnn2c1CC(OC)c1ccccc1-2 (stereo not given)	none (no result: APOBEC3G inh, CendR NRP1 mod, APOBEC3A inh)
O=C(CC1C(=O)NCCN1Cc1cccc(Oc2ccccc2)c1)NCCCn1cccn1 (stereo not given)	CendR NRP1 mod 23
O=C(Nc1ccc(F)cc1)c1cc(S(=O)(=O)Nc2ccc(F)cc2)cs1	CendR NRP1 mod 26
CCn1c(/C=C/c2ccccc2)nc2ccccc21	none
CCC(NC(=O)Cn1c(-c2ccccc2)cc(C(C)=O)c1C)c1ccccc1 (stereo not given)	none (no result: APOBEC3G inh, CendR NRP1 mod, APOBEC3A inh)
Cc1ccc(C)c(OCc2cc(C(=O)N(C)Cc3ccccn3)no2)c1	none
